In all, about 350,000 compounds went through this assay and about 2,700 (0.77%) were called active.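 How the source made its calls: active means inhibition reaching at least a set limit at 20 µM in the primary screen (cut at about 59% in these data); inactive means the rest.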 This excerpt belongs to a sample that is enriched for actives.

This is an account of results in PubChem BioAssay AID504690 (Sanford-Burnham Center for Chemical Genomics, 2011).

The test system of the test is glucose-6-phosphate dehydrogenase-6-phosphogluconolactonase (Plasmodium falciparum 3D7). The experiment in a line: inhibition of malaria parasite G6PD (PfGluPho) – biochemical, fluorescence intensity, uHTS, primary screen (AID 504690).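 Further: 0% = DMSO wells with substrate and 100% = DMSO wells lacking glucose-6-phosphate.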 The following applies: PfGluPho enzyme, NADPH resazurin-diaphorase fluorescence; at 20 µM; hits give high values. (Resazurin is reduced to fluorescent resorufin, in cell work by metabolically active cells.)
As usually defined, the inhibition is the relative decrease from the control value, in per cent. Consider `CC1=CC(C)(C)Nc2ccc(OC(=O)C(Cc3ccccc3)N3C(=O)C4CCCCC4C3=O)cc21` (centres undefined), for which the inhibition was 38.3% (inactive).
In the case of `COc1ccccc1CN1CC(C(=O)NCCc2cn[nH]c2)CCC1=O` (centres undefined) it was -1.62% (inactive).
For `O=C(COC(=O)/C(=C/c1cccs1)c1cccs1)NCc1ccccc1Cl`, the inhibition is -3.87% (inactive).
In the case of `CCn1nnc2cc(C(=O)Nc3ccc(C(=O)OC(C)C)cc3)ccc21` it was 22.8% (inactive).
The same measure for `Cc1ccc(C2CC(c3cccc(Br)c3)n3nc(N)nc3N2)cc1` (centres undefined): 18% (inactive).
In the case of `CCc1ccc2oc(-c3ccc(N)cc3)nc2c1`, the inhibition is 16.4% (inactive).
On to `CCC(C)C(=O)Nc1cc([N+](=O)[O-])ccc1Cl` (centres undefined), for which the inhibition was -12.1% (inactive).
As to `CCN(CC)c1ccc2oc(=O)c(C)nc2c1`, the inhibition was 94.1% (active).
As for `CC(C)(C)NC(=O)NC(=O)COC(=O)C1c2ccccc2Oc2ccccc21`, the inhibition was -18.1% (inactive).
In the case of `Cc1c(-c2ccccc2)n[nH]c1C(=O)N=Nc1c(O)[nH]c2ccccc12` it was 88.8% (active); in that of `Cn1c(-c2sc3cc(C(F)(F)F)cnc3c2-c2ccccc2)n[nH]c1=S`, 27.8% (inactive); in that of `O=C(Nc1c(Cl)cccc1Cl)C1CCC1`, -12.1% (inactive).
In the case of `CC1=C/C(=N\OS(=O)(=O)c2ccccc2)C=CC1=O` it was 116% (active).
With `CCOC(=O)c1cc(-c2sc(NC(=O)c3ccccc3)nc2C)n(CCO)n1`, the inhibition was 5.2% (inactive).
The same measure for `O=C(c1ccc(NS(=O)(=O)c2ccc3[nH]c(=O)[nH]c3c2)cc1)N1CCCCC1`: -7.11% (inactive).
The same measure for `COc1ccc(NC(=O)CCC(=O)Nc2nnc(C3CCCCC3)s2)cc1`: -7.47% (inactive); for `CCOC(=O)c1c(C)nn(-c2ncccc2NC(=O)CCC(=O)O)c1C`: -27.7% (inactive).
The same measure for `O=[N+]([O-])c1ccc(N2CCN(c3ccc(O)cc3)CC2)c(Cl)c1`: 61.5% (active); for `CCN(c1ccc2c(c1)OCO2)S(=O)(=O)c1cc(Br)cc2c1N(C(=O)C1CC1)CC2`: 32.5% (inactive); for `Cc1nc(=O)c(-c2ccccc2)c(C)n1-c1ccc(Br)cc1`: -0.2% (inactive).
`COc1ccc(-c2c(C)cc3oc(=O)cc(-c4ccccc4)c3c2C)cc1C=O`: the inhibition was 1.07% (inactive).
In the case of `Cc1ccc(Cc2c(-c3ccc(C)cc3)nc3c4ccccc4ccn23)cc1` it was 31.4% (inactive).
The same measure for `CC1CCN(c2nc3c(c(=O)[nH]c(=O)n3C)n2CCCc2ccccc2)CC1`: 12.8% (inactive); for `Cc1ccc(S(=O)(=O)N2CCCCC2)cc1C(=O)N1CCN(CCO)CC1`: -1.65% (inactive); for `COc1ccc(Nc2ccc3ccccc3c2)cc1`: 53.2% (inactive).
In the case of `C=C1c2cccc(OC)c2O[C@H](C(=O)OCC)[C@@H]1CCCCCC` it was 77.8% (active); in that of `Cc1nc2ccc(NC(=O)c3cccc(S(=O)(=O)N4CCOCC4)c3)cc2s1`, 19.6% (inactive).
As to `O=C(N/N=C/c1cccc(Br)c1)c1ccc(N2CCCC2=O)cc1`, the inhibition is 9.79% (inactive).
`O=C(COc1ccccc1)Nc1ccc(F)cc1`: the inhibition was -2.38% (inactive).
In the case of `CC[C@]12c3[nH]c4cc(CCC(=O)N(C)C)ccc4c3CCN1C(=O)[C@@H](CC(=O)NCC13CC4CC(CC(C4)C1)C3)C[C@@H]2C(=O)N1CCN(C(=O)C2CC2)CC1` it was 0.29% (inactive); in that of `Cc1ccnc(-n2sc3ccccc3c2=O)n1`, 97% (active).
Consider `Cc1ccc(OCC(=O)Nc2ccccc2Sc2ccc(Cl)cc2)c([N+](=O)[O-])n1`, for which the inhibition was 99.2% (active).
For the compound `O=C(CNC(=O)c1cccs1)N/N=C/c1cccc(Br)c1`, the inhibition was -3.31% (inactive).
For the compound `CCn1nc(C(=O)NNS(=O)(=O)c2cc(/C=C/C(=O)O)cc(OC)c2OC)c2ccccc2c1=O`, the inhibition was 11.8% (inactive).
In the case of `S=C(Nc1cccnc1)Nc1ccccn1` it was 7.51% (inactive).
The same measure for `Cn1c(CCC(=O)OCC(=O)NCc2ccccc2Cl)nc(=O)c2ccccc21`: 60.9% (active).
For the compound `O=C(COc1ccccc1)Nc1ccc(C(=O)N2CCCC2)cc1`, the inhibition was -12.5% (inactive).
For the compound `COc1ccc(C(=O)Nc2ccccc2C(=O)N/N=C/c2ccc(O)c(OC)c2)cc1`, the inhibition was 63.8% (active).
Consider `CCCNc1c(N)c(=O)c1=O`, for which the inhibition is -14.2% (inactive).
The same measure for `Cc1ccc(-n2nc(-c3ccco3)cc2C(=O)NCc2cccnc2)cc1`: 38.2% (inactive); for `O=C(O)C1CCCCC1C(=O)N1CCN(S(=O)(=O)c2ccc(F)cc2)CC1` (centres undefined): -3.01% (inactive).
In the case of `O=C(Nc1nnc(S(=O)(=O)N2CCOCC2)s1)c1cccc(Br)c1` it was 103% (active); in that of `CCC1(CC)NC(=O)N(CC(=O)OCC(=O)Nc2ccc(C(F)(F)F)cc2)C1=O`, 3.64% (inactive).
In the case of `CCc1cccc(C)c1NS(=O)(=O)c1cc(Br)cnc1N`, the inhibition is -9.37% (inactive).
For the compound `CCc1ccc(NC(=O)C(=O)NNC(=O)c2cccs2)cc1`, the inhibition is -15.6% (inactive).
The same measure for `CCOc1ccccc1Nc1ccc2nonc2c1[N+](=O)[O-]`: 77.2% (active).
With `CCOC(=O)c1c(C)[nH]c(C)c1C(=O)CSc1nc(N)cc(N)n1`, the inhibition was 9.63% (inactive).
Take `Cc1cc(C)n2nc(CNS(=O)(=O)c3c(F)c(F)c(F)c(F)c3F)nc2n1`: the inhibition is -12.8% (inactive).
With `COCCOC(=O)c1sc(=S)n(CCOC)c1N`, the inhibition is 25.1% (inactive).
Consider `COc1ccccc1C(=O)Nc1ccccc1C(=O)Nc1ccccc1`, for which the inhibition was 8.55% (inactive).
For `Cc1ccc(C(=O)OCC(=O)Nc2ccc(Cl)cn2)cc1S(=O)(=O)N1CCOCC1`, the inhibition was -1.58% (inactive).
In the case of `C=CCOc1ccc(Cl)cc1CNCCCN1CCOCC1` it was -22.9% (inactive).
The same measure for `CC1(C)CC(=O)c2cc(OCC(=O)NCC3CCCO3)ccc2O1` (centres undefined): 7.52% (inactive); for `COc1ccc(Nc2cc(Sc3ccc(OC)cc3)ncn2)cc1`: 77.5% (active).
In the case of `Cc1ccc(C(=O)/C=C/c2c(C)nn(-c3ccccc3)c2Cl)cc1`, the inhibition was 71.4% (active).
In the case of `COc1ccc(Cl)cc1NC(=O)COc1ccc2c(c1)OCO2` it was -7.15% (inactive); in that of `O=C(COC(=O)CN1C(=O)C2CCCCC2C1=O)Nc1ccc(F)c(F)c1F` (centres undefined), 14.5% (inactive).
The same measure for `CCOC(=O)C(NC(=O)CC(C)C)(Nc1sc2c(c1C(N)=O)CCCC2)C(F)(F)F` (centres undefined): -8.45% (inactive); for `Cc1ccc(NC(=O)Cn2c(C)csc2=O)cc1`: 3.32% (inactive).
In the case of `O=C(Nc1ccc(S(=O)(=O)N2CCOCC2)cc1)c1ccc2ncsc2c1` it was 72.8% (active); in that of `CC1CCCN(S(=O)(=O)c2ccc(N(C(=O)c3cnccn3)C(C(=O)NC3CCCCC3)c3cccs3)cc2)C1` (centres undefined), 13.2% (inactive); in that of `CCN(C(=O)CSc1nnc(-c2ccc(OC(F)F)cc2)n1N)C1CCS(=O)(=O)C1` (centres undefined), -3.99% (inactive).
As to `CCOC(=O)c1ccccc1CN1C(=O)c2ccccc2S1(=O)=O`, the inhibition is -6.44% (inactive).
The same measure for `C=CCOc1ccccc1/C=N/NC(=O)Cc1ccccc1`: 4.68% (inactive).
The same measure for `O=C(COc1ccccc1)Nc1nonc1NC(=O)COc1ccccc1`: 71.2% (active).
`CC(C)(C)n1ncc2c(=O)n(Cc3c(Cl)cccc3Br)cnc21`: the inhibition was -2.98% (inactive).
Take `CN(C)N(C)C(=O)C(O)(c1ccccc1)c1ccccc1`: the inhibition is -19.5% (inactive).
Consider `c1ccc2cc3c(NCCN4CCOCC4)ccnc3cc2c1`, for which the inhibition was 6.78% (inactive).
The same measure for `Cc1ccc(NC(=O)Cn2sc3ccccc3c2=O)cc1`: 125% (active); for `O=C(O)/C=C\C(=O)Nc1ccc(OCc2ccccc2)cc1`: -24.5% (inactive); for `Cc1ccc(S(=O)(=O)N2C[C@@H](C)[C@]3(C2)[C@H](O)[C@H](OC(=O)NCc2ccccc2)C[C@H]2C(=O)N(c4ccccc4)C(=O)[C@H]23)cc1`: 24.5% (inactive).
In the case of `CC(OC(=O)CCc1nc(=O)c2ccccc2n1C)C(=O)NCc1ccc2c(c1)OCO2` (centres undefined), the inhibition is 5.1% (inactive).
In the case of `O=C(COc1ccc([N+](=O)[O-])cc1Cl)Nc1ccc2[nH]c(=O)[nH]c2c1` it was 13.1% (inactive).
The same measure for `CCn1c(SCC(=O)Nc2sc(C)c(C)c2C#N)nnc1C1CC1`: 13.8% (inactive); for `O=C(NCCN1CCCC(O)C1)c1cc(COc2c(F)cccc2F)on1` (centres undefined): -19.2% (inactive).
Regarding `Cc1ccc2c(c1)N(CC(=O)NCC1CCCO1)C(=O)CO2` (centres undefined), the inhibition is 0.68% (inactive).
The same measure for `COc1cc(S(=O)(=O)N2CCOCC2)ccc1NC(=O)COc1ccc(N(C)S(=O)(=O)c2ccc(C)cc2)cc1`: 3.13% (inactive).
In the case of `CN(C)S(=O)(=O)c1ccc(Cl)c(NC(=O)COC(=O)CC(NC(N)=O)c2ccc(Cl)cc2)c1` (centres undefined) it was -3.62% (inactive); in that of `COc1cccc(-n2c(=S)sc3c(=O)n(-c4ccccc4OC)c(SCC4OCCO4)nc32)c1`, 22.9% (inactive).
In the case of `Cc1nn(-c2ccccc2)c(Cl)c1/C=C/C(=O)c1ccc(O)cc1`, the inhibition was -22.8% (inactive).
The same measure for `O=C(COC(=O)c1cccc(Cl)c1)NC1CCCCCCC1`: 17.2% (inactive); for `CC(C)(C)c1nnc(NC(=O)C2c3ccccc3Oc3ccccc32)s1`: 77.4% (active); for `COc1ccc(Cl)cc1-n1c(=S)sc2c(=O)n(-c3ccc(F)cc3)c(SCC(=O)O)nc21`: 86.6% (active).
Turning to `CN(Cc1ccco1)S(=O)(=O)c1nnc(NC(=O)c2ccccc2)s1`, the inhibition is 58.2% (inactive).
The same measure for `CCOC(=O)C1=C(c2ccc(OC)cc2)C(=O)c2ccccc2C1=O`: 101% (active); for `Cc1cccc(C(=O)Nc2nnc(S(=O)(=O)N3CCCCCC3)s2)c1`: 95.7% (active); for `CCN(C(=O)COC(=O)CCC(=O)c1cccs1)C1CCCCC1`: -5.84% (inactive).
Turning to `O=C(COC(=O)Cc1ccc(Cl)cc1Cl)NCc1ccco1`, the inhibition was -17.6% (inactive).
The same measure for `O=c1c2c(nc3nc[nH]n13)CCC2`: 16.4% (inactive).
As for `Cc1ccc(Cc2c(-c3ccccc3)nc3ccc(Cl)cn23)cc1`, the inhibition was 37.4% (inactive).
On to `CCc1cccc2c3c([nH]c12)C(CC)(CC(=O)O)OCC3` (centres undefined), for which the inhibition is -16.9% (inactive).
Consider `O=C(NC1CCCC1)C(c1ccc(Cl)cc1)N(C(=O)c1csnn1)C1CC1` (centres undefined), for which the inhibition is -0.62% (inactive).
In the case of `COc1ccccc1Cn1c(C)nnc1-c1cnn(C)c1N` it was -9.47% (inactive); in that of `CS(=O)(=O)Nc1cccc(-c2cn3ccccc3n2)c1`, -10.9% (inactive).
